# Inconclusive results are not listed. A call without a number means that no potency is given here. The source made the active and inactive calls. The call rests on the fitted dose curve; in most records, active means well fitted cell-killing curve with a large enough effect; inconclusive means small, poorly fitted or top-dose-only effect, or effect the other way; inactive means no such curve, though single readings can be large or run the other way.
# Test: qHTS of pediatric cancer cell lines to identify multiple opportunities for drug repurposing: Confirmatory screen for SJ-GBM2 cells (AID 1347116);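 further: 48 hour compound exposure; nearly all actives have a fitted effect of over 60% in size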
# Conditions: SJ-GBM2 glioblastoma cells, viability; series mostly up to 45.9 µM
# Source text: Drug repurposing or repositioning has been offered as a strategy for drug development in oncology programs. This approach has special potential for childhood cancers and other rare or orphan diseases, where the expected return on new drug development has been a disincentive to pharmaceuticals.
# In this project we exploit the poly-pharmacology of drugs to discover new indications via phenotypic screening of a panel of 19 well-characterized cell lines derived from solid tumors seen in children and adolescents. The goal is to identify approved drugs with previously unrecognized anticancer properties that has the potential to reveal new mechanisms and biological processes involved in carcinogenesis or drug resistance. We employed a titration-based paradigm (quantitative high-throughput screening or qHTS), where all compounds were tested at multiple concentrations for their effect on cell viability. Concentration-response curves (CRCs) were derived directly from the primary screen, and both potency and efficacy values were used to identify compounds with robust bioactivity profiles. We screened the NIH Chemical Genomics Center (NCGC) Pharmaceutical Collection (NPC) and Mechanism Interrogation Plate (MIPE) small molecule collections of approved and investigational compounds against these cell lines; and measured metabolically active cells after 48 hours of compound treatment as a proxy for cell viability.
# Assay Submitter: Nathalia J. Martinez, National Center for Advancing Translational Sciences, National Institutes of Health, Rockville, MD, USA; email: natalia.martinez@nih.gov
# [1] Shen, M et al. Quantitative high-throughput phenotypic screening of pediatric cancer cell lines identifies multiple opportunities for drug repurposing. Oncotarget 2017 Dec 19;9(4):4758-4772. PMID 29435139.
# The cells were obtained from University of North Carolina (UNC), Pediatric Preclinical Testing Program (PPT), and Coriell Institute (CI).
# qHTS cell viability assay:
# Cells were assayed in growth media at a density of 500-1,000 cells/well. Five microliters of cells were dispensed into 1,536-well, white, solid-bottom, TC-treated plates (Greiner Bio One) using a multidrop dispenser and incubated at 37 degrees C, 5% CO2, under a humidified atmosphere for 5 hours. Twenty-three nanoliters of compounds and controls (neutral control DMSO or positive control bortezomib at final concentration of 2.3 µM) were subsequently transferred by Kalypsys pintool. For primary screens, the MIPE collection was tested at 11-point dilutions (final concentrations range from 0.78 nM to 46 µM) and the NPC collection at 8-point dilutions (final concentrations range from 0.59 nM to 46 µM). Compounds tested in follow-up screens were assayed at 11-point dilutions. Cells were incubated for 48 hours, followed by addition of 3 uL of CellTiter-Glo (Promega). After a 15 min incubation at room temperature, samples were analyzed for luminescence intensity using a ViewLux High-throughput CCD imager equipped with clear filters.
# Potency means the concentration at half of the fitted maximal effect.
row,Structure (SMILES),Potency
1,N=C(N)c1ccc(OCCCCCOc2ccc(C(=N)N)cc2)cc1,inactive
2,C[C@@H](CN1CC(=O)NC(=O)C1)N1CC(=O)NC(=O)C1,inactive
3,Nc1nc(F)nc2c1ncn2[C@@H]1O[C@H](CO)[C@@H](O)[C@@H]1O,1.65 µM (active)
4,CNCC[C@H](Oc1cccc2ccccc12)c1cccs1,inactive
5,COc1ccc(C(=O)CC(=O)c2ccc(C(C)(C)C)cc2)cc1,inactive
6,Nc1nc(=S)c2[nH]cnc2[nH]1,5.22 µM (active)
7,CCCCOc1ccc(CC(=O)NO)cc1,inactive
8,O=C(NCC1CN(c2ccc(N3CCOCC3=O)cc2)C(=O)O1)c1ccc(Cl)s1 (stereo unspecified),inactive
9,Cn1nnc2c(C(N)=O)ncn2c1=O,inactive
10,CS(=O)(=O)c1ccc([C@@H](O)[C@@H](CO)NC(=O)C(Cl)Cl)cc1,inactive
11,COc1cc2c(Nc3ccc(Br)cc3F)ncnc2cc1OCC1CCN(C)CC1,inactive
12,CCOC(=O)[C@H](CCc1ccccc1)N[C@H]1CS[C@H](c2cccs2)CN(CC(=O)O)C1=O,inactive
13,CC(C)(C)C(=O)OCOP(=O)(COCCn1cnc2c(N)ncnc21)OCOC(=O)C(C)(C)C,inactive
14,Cc1cccc(N(C)C(=S)Oc2ccc3ccccc3c2)c1,inactive
15,CO[C@@]12[C@H](COC(N)=O)C3=C(C(=O)C(C)=C(N)C3=O)N1C[C@@H]1N[C@@H]12,16.5 µM (active)
16,CN(C)c1ccc(C(=C2C=CC(=[N+](C)C)C=C2)c2ccc(N(C)C)cc2)cc1,1.17 µM (active)
17,COc1cc2nc(N3CCCN(C)CC3)nc(NC3CCN(Cc4ccccc4)CC3)c2cc1OC,0.928 µM (active)
18,CNS(=O)(=O)CCc1ccc2[nH]cc(C3CCN(C)CC3)c2c1,inactive
19,CC(C)C[C@H](NC(=O)[C@H](CCc1ccccc1)NC(=O)CN1CCOCC1)C(=O)N[C@@H](Cc1ccccc1)C(=O)N[C@@H](CC(C)C)C(=O)[C@@]1(C)CO1,0.0737 µM (active)
20,CC1CC2C3CCC4=CC(=O)C=C[C@]4(C)[C@@]3(F)[C@@H](O)C[C@]2(C)[C@@]1(O)C(=O)CO (stereo partly specified),inactive
21,CCC(=O)O[C@]1(C(=O)CCl)[C@@H](C)C[C@H]2[C@@H]3CCC4=CC(=O)C=C[C@]4(C)[C@@]3(F)[C@@H](O)C[C@@]21C,inactive
22,S=P(N1CC1)(N1CC1)N1CC1,inactive
23,CC(C(=O)O)c1ccc2c(c1)CC(=O)c1ccccc1S2 (stereo unspecified),inactive
24,COc1nc(N)nc2c1ncn2[C@@H]1O[C@H](CO)[C@@H](O)[C@@H]1O,inactive
25,CNNCc1ccc(C(=O)NC(C)C)cc1,inactive
26,CC(C)NCC(O)c1ccc(NS(C)(=O)=O)cc1 (stereo unspecified),inactive

# — PubChem BioAssay (NCATS)
